The list is not random: actives were taken first. Their share in the collection is about 10%.
BAZ2B inh = blocks human BAZ2B; Q9UIF8; AlphaScreen BAZ2B-H3K14Ac peptide displacement; Potency, µM (top dose mostly 114 µM), most hits filed as inhibitors; hit rate 4.4% among 360,000; also: nearly all actives have a fitted effect of over 60% in size
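Inhibition is scored as reduced AlphaScreen emission. The BAZ2B/b-H3(5-23)K14Ac complex (50 nM each) in PBS pH 7.4, 0.01% Tween-20 meets compound (up to 110 uM) for 30 min at RT before bead addition.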
JMJD2A Tudor inh = blocks the human JMJD2A Tudor domain | AlphaScreen JMJD2A-Tudor / H3K4me3 peptide binding | Potency, µM (highest dose often 114 µM), actives largely listed as inhibitors | hit rate 4.4% among 390,000 | AID 504339; also: nearly all actives have a fitted effect of over 50% in size
G9a block = G9a (human) methyltransferase inhibition. Q96KQ7. G9a H3K9 monomethylation, AlphaScreen, 2 h. Potency, µM (highest dose often 102 µM), actives largely listed as inhibitors. hit rate 8.8% among 350,000; also: nearly all actives have a fitted effect of over 75% in size
Target sequence (Q96KQ7 913-1193 limits assumed): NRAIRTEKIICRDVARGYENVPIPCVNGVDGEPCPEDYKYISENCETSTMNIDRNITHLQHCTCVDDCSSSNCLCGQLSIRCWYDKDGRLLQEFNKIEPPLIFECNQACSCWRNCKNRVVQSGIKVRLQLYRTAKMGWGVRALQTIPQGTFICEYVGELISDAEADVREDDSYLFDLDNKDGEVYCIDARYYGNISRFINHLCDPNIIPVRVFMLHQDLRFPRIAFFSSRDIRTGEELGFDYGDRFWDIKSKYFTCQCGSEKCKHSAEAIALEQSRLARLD
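AlphaScreen read-out: biotin-H3K9 peptide (500 nM) methylation by 20 nM enzyme with 20 uM SAM, 2 h at room temperature after 15 min compound preincubation; anti-monomethyl H3K9 antibody plus donor/acceptor beads, 10 min dark.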
HP1b binding inh = inhibitors of HP1-beta chromodomain binding to methylated histone tails; P83916; AlphaScreen HP1-beta / biotin-H3K9me3 peptide binding; Potency, µM (highest dose often 114 µM), usual class: inhibitors; hit rate 0.56% among 390,000; AID 540317; also: nearly all actives have a fitted effect of over 70% in size
Target sequence (P83916 whole entry, looked up): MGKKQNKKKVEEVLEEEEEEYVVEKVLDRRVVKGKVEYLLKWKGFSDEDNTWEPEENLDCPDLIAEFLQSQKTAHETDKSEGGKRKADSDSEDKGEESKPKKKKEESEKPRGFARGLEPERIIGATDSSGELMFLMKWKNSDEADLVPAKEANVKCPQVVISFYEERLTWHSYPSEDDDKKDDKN
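Compound inhibition of the preformed complex between 50 nM HP1-beta and 50 nM biotinylated H3K9me3 peptide was read by AlphaScreen. Buffer was PBS pH 7.4 with 0.01% Tween-20. Incubations ran 30 min at room temperature, with 10 ug/mL donor/acceptor beads.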
Six1-Eya2 blk = Six1/Eya2 interaction inhibition; Q15475+O00167; AlphaScreen GST-Six1/His-Eya2 binding, biochemical; stronger effect = lower value; activity change, % (no concentration beside the values); hit rate 0.56% among 360,000; AID 651725; in the data active = activity change below about -65%; inconclusive = mostly about -30% to -63%
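AlphaScreen with GST-Six1 and His-Eya2 (5X mix: 250 nM and 500 nM), glutathione donor and nickel acceptor beads; buffer 50 mM Tris pH 8.0, 300 mM NaCl, 1 mM TCEP; 1 h at 37 C in the dark.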
CtBP-E1A blk = CtBP/E1A binding inhibition; hit rate 0.49% among 340,000; activity change, % (no concentration beside the values); AlphaScreen GST-E1A/His-CtBP binding, 1536-well; stronger effect = lower value; in the data active = activity change below about -65%; inconclusive = mostly about -30% to -63%
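Steps: dispense buffer (Tris pH 8.0, NaCl 300 mM, TCEP 1 mM, BSA, Tween 20); add 5X protein mix (GST-E1A, His-CtBP, 125 nM each); pin 23 nL compound; 2 h at 37 °C, dark; add 5X beads (50 ug/mL); 1 h; read.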
Hits are given with their value; [ ] = another dose, or the depositor's remark. Unless noted, calls follow the shape of the dose curve; as a rule, active = well fitted inhibition curve with a large enough effect; inconclusive = small, poorly fitted or top-dose-only effect; inactive = no such curve, though single readings can be large or run the other way.

`CCN(CC)c1ccc(/C=C2/SC(=O)N(C(C)C)C2=O)o1` gave BAZ2B inh inconclusive, JMJD2A Tudor inh inconclusive, G9a block 7.1µM, HP1b binding inh inactive, Six1-Eya2 blk inactive and CtBP-E1A blk inactive.
`Cc1cc(NC(c2nnc(-c3ccccc3)o2)c2ccccc2F)ccc1Br` (centres undefined) gave BAZ2B inh inactive, JMJD2A Tudor inh inactive, G9a block inactive and HP1b binding inh inactive.
Screening CC(=O)Nc1ccccc1NC(=O)C/C(C)=N/NC(=O)C(=O)N1CCCCC1 returned BAZ2B inh inactive, JMJD2A Tudor inh inactive, G9a block inactive, HP1b binding inh inactive, Six1-Eya2 blk inactive and CtBP-E1A blk inactive.
`CCN1CCN(c2cc(C)c3cc(NC(=O)CCC(=O)N4CCN(c5ccccc5)CC4)ccc3n2)CC1` gave BAZ2B inh inactive, JMJD2A Tudor inh inconclusive, G9a block 79µM, HP1b binding inh inactive, Six1-Eya2 blk inactive and CtBP-E1A blk inactive.
`CN(C)Cc1ccccc1Sc1ccc2c(c1)CCCC2` gave JMJD2A Tudor inh 0.63µM, HP1b binding inh inconclusive, Six1-Eya2 blk inactive and CtBP-E1A blk inactive.
Screening O=[N+]([O-])c1cc(CN2CCCC2)c2cccnc2c1O returned BAZ2B inh 5.01µM, JMJD2A Tudor inh 12.6µM, G9a block inconclusive, HP1b binding inh inconclusive, Six1-Eya2 blk -79.3 and CtBP-E1A blk inactive.
Screening C=CCC[C@H](Cc1ccc(F)cc1)C(=O)OC[C@H](Cc1c[nH]c2ccccc12)NC(=O)[C@@H](CC=C)CC(=O)N[C@H](CO)Cc1ccccc1 returned JMJD2A Tudor inh inactive, HP1b binding inh inactive and Six1-Eya2 blk inactive.
CCc1c(C)sc(NC(=O)c2cc(C)no2)c1C#N was read as BAZ2B inh inconclusive, JMJD2A Tudor inh inactive, G9a block 13µM, HP1b binding inh inactive, Six1-Eya2 blk inactive and CtBP-E1A blk inactive.
For O=c1cnc2cnc(N3CCOCC3)nc2n1CCc1ccccc1 the results were G9a block inactive[0.501 µM].
COc1ccc(-c2csc(NC(=O)CSCc3c(C)noc3C)n2)cc1OC was read as BAZ2B inh inconclusive, JMJD2A Tudor inh inactive, HP1b binding inh inactive, Six1-Eya2 blk inactive and CtBP-E1A blk inactive.
O=C(N/N=C/c1cccn1-c1cccc(C(=O)O)c1)Nc1ccccc1 was read as BAZ2B inh 79µM, JMJD2A Tudor inh inconclusive, G9a block inactive, HP1b binding inh inactive, Six1-Eya2 blk inactive and CtBP-E1A blk inactive.
CC1=C(C(=O)Nc2ccccc2)C(c2ccc(C)o2)n2c(s/c(=C\c3ccco3)c2=O)=N1 (centres undefined) was read as BAZ2B inh 50.1µM, JMJD2A Tudor inh inactive, G9a block inconclusive, HP1b binding inh inactive, Six1-Eya2 blk inactive and CtBP-E1A blk inactive.
Cc1ccc(N2C(=O)C(Cl)=C(Nc3c(C)n(C)n(-c4ccccc4)c3=O)C2=O)cc1 was read as BAZ2B inh inactive, JMJD2A Tudor inh inactive, G9a block 5.01µM, HP1b binding inh inactive, Six1-Eya2 blk inactive and CtBP-E1A blk inactive.
Screening O=C(N[C@@H]1CC[C@@H](CCn2cc(-c3ccccc3)nn2)O[C@@H]1CO)c1cnccn1 returned Six1-Eya2 blk inactive and CtBP-E1A blk inactive.
For Cn1c(-c2ccccc2)cnc1SCC(=O)N1CCCc2ccccc21 the results were BAZ2B inh 45µM, JMJD2A Tudor inh inconclusive, G9a block inconclusive, HP1b binding inh inconclusive, Six1-Eya2 blk inactive and CtBP-E1A blk inactive.
For O=[N+]([O-])c1ccc(Cl)c(S(=O)(=O)Nc2ccc(S(=O)(=O)N3CCOCC3)cc2)c1 the results were BAZ2B inh inactive, JMJD2A Tudor inh inactive, G9a block 45µM, HP1b binding inh inactive, Six1-Eya2 blk inactive and CtBP-E1A blk inactive.
`CCc1ccc2c(c1)c(=O)c(S(=O)(=O)c1ccc(Cl)cc1)cn2CC` gave BAZ2B inh 56.2µM, JMJD2A Tudor inh inactive, G9a block inactive and HP1b binding inh inactive.
Screening O=C(COC(=O)/C=C/c1ccc([N+](=O)[O-])cc1)Nc1ccc2[nH]c(=O)[nH]c2c1 returned BAZ2B inh inactive, JMJD2A Tudor inh inactive, G9a block 50µM, HP1b binding inh inactive, Six1-Eya2 blk inactive and CtBP-E1A blk inactive.
Screening CSc1ccccc1NC(=O)CN(C)Cc1ccc(Br)cc1 returned BAZ2B inh inactive, JMJD2A Tudor inh inactive, G9a block inactive, HP1b binding inh inactive, Six1-Eya2 blk inactive and CtBP-E1A blk inactive.
Screening CC1(C)CC(=O)C(C=Nc2ccc(O)c(N=CC3=C(O)CC(C)(C)CC3=O)c2)=C(O)C1 returned BAZ2B inh inactive, JMJD2A Tudor inh inactive, G9a block 20µM, HP1b binding inh inactive, Six1-Eya2 blk inactive and CtBP-E1A blk inactive.
`COc1ccc(N2CCC(CNC(=S)Nc3ccc(C)cc3C)C2)cc1` (centres undefined) gave BAZ2B inh 16µM, JMJD2A Tudor inh 28µM, G9a block inconclusive, HP1b binding inh inconclusive, Six1-Eya2 blk inconclusive and CtBP-E1A blk inactive.
`Cc1c(N/C=C(\Cl)C(=O)C(F)(F)F)c(=O)n(-c2ccccc2)n1C` gave BAZ2B inh inconclusive, JMJD2A Tudor inh inactive, G9a block 25µM, HP1b binding inh inactive, Six1-Eya2 blk inactive and CtBP-E1A blk inactive.
Screening COC(=O)C1=C(O)/C(=C\c2ccc(CNS(=O)(=O)c3ccccc3)o2)N=C1C returned BAZ2B inh inactive, JMJD2A Tudor inh inconclusive, G9a block inconclusive, HP1b binding inh inactive, Six1-Eya2 blk inactive and CtBP-E1A blk inactive.
Screening O=S(=O)(c1ccc(NC(=S)Nc2ccccc2)cc1)N1CCOCC1 returned BAZ2B inh inactive, JMJD2A Tudor inh inactive, G9a block 79µM, HP1b binding inh inactive, Six1-Eya2 blk inactive and CtBP-E1A blk inactive.
Screening Cc1ccccc1NC(=O)NC1(C(=O)N2CCOCC2)CCCCC1 returned BAZ2B inh inactive, JMJD2A Tudor inh inactive, G9a block inactive, HP1b binding inh inactive, Six1-Eya2 blk inactive and CtBP-E1A blk inactive.
Screening O=C(NCc1ccco1)c1cccs1 returned BAZ2B inh inactive, JMJD2A Tudor inh inactive, G9a block 39.8µM, HP1b binding inh inactive, Six1-Eya2 blk inactive and CtBP-E1A blk inactive.
For CN1CCc2c(sc3c2C(=O)NC(c2cccs2)N3)C1 (centres undefined) the results were BAZ2B inh inactive, JMJD2A Tudor inh inconclusive, G9a block inconclusive, HP1b binding inh inactive, Six1-Eya2 blk inactive and CtBP-E1A blk inactive.
`COc1cc(CNc2ccc(O)cc2)cc(Br)c1OCc1ccccc1F` gave BAZ2B inh inconclusive, JMJD2A Tudor inh inconclusive, G9a block 11.2µM, HP1b binding inh inconclusive, Six1-Eya2 blk inactive and CtBP-E1A blk inactive.
`Cc1nn(-c2ccccc2)c(OC(=O)c2cccc(Br)c2)c1S(=O)(=O)c1ccccc1` gave BAZ2B inh inconclusive, JMJD2A Tudor inh inactive, G9a block inactive and HP1b binding inh inactive.
For COC1(NC(=O)c2ccccc2)C(C)=CC(=O)C=C1C the results were BAZ2B inh inactive, JMJD2A Tudor inh inactive, G9a block 44.7µM, HP1b binding inh inconclusive, Six1-Eya2 blk inactive and CtBP-E1A blk inactive.

Assay outcomes from PubChem BioAssay.
